# Compound activity as filed in PubChem BioAssay.
# SMN2 splice enh: increases expression of the SMN2 splice variant; Potency, µM (highest dose often 46.1 µM), without a hit: at the highest dose activity change, positive = activation, hits mostly activators; 2.8% of 210,000 active; HEK293 SMN2-luciferase splicing reporter, luminescence, 30-36 h; further: % of control where 0% means no effect; nearly all actives have a fitted effect of over 55% in size
#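 HEK293 cells carry an SMN2 […]–luciferase reporter in which exon 7 inclusion puts luciferase in frame. Cells were plated 10-12 h before compound addition, then incubated 30-36 h at 37C. ONE-Glo luminescence was read; sodium butyrate at 4.5 mM final served as control.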
# NPC1 prom act: activators of NPC1 promoter | Huh7 NPC1 promoter luciferase reporter, 24 h | Potency, µM (titrated, usually from 9.22 µM), without a hit: at the top dose activation, hits mostly activators | 2.4% of 320,000 active | AID 485313; further: % of control where 0% means no effect; nearly all actives have a fitted effect of over 60% in size
#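 Luciferase expression driven by the NPC1 promoter was measured in stably transfected Huh7 cells after a 24 h compound incubation, using a luciferase reagent and a luminescence read.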
# FLuc counter: inhibits or activates purified firefly luciferase, miR-21 counter-screen; P08659; purified FLuc, Km substrates, luminescence inhibition; Potency, µM (top dose mostly 57.5 µM), inactives show at the highest dose activity change, negative = inhibition, actives largely listed as inhibitors; 6.9% of 360,000 active; AID 588342;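 further: plate controls were vehicle for no effect and reference inhibitor for full effect; nearly all actives have a fitted effect of over 55% in size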
# Target sequence (P08659 whole entry, looked up): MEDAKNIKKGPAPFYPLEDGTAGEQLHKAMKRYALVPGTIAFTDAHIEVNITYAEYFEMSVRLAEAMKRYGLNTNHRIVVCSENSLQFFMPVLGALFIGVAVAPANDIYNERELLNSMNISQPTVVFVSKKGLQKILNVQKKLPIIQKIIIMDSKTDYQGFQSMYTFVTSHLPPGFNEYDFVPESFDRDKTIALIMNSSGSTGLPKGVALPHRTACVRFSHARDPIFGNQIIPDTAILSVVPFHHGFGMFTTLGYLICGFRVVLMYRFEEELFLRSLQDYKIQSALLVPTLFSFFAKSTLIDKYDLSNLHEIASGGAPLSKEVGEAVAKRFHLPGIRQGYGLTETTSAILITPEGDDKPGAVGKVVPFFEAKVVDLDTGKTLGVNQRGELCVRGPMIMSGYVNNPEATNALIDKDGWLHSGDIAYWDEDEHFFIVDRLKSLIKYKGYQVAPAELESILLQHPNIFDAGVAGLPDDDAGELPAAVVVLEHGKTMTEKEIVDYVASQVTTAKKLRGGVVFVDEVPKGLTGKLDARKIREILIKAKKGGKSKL
#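 Purified P. pyralis luciferase, 10 nM final, with Km-level 10 uM D-luciferin and 10 uM ATP in 50 mM Tris acetate pH 7.5, 10 mM Mg acetate, 0.01% Tween-20, 0.05% BSA; 6-point qHTS titration about 60 µM downward; luminescence read.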
# ELG1 genotox: inducers of genotoxicity in HEK293T ELG1-luciferase cells; HEK293T ELG1-luciferase reporter, luminescence, 16 h; Potency, µM (doses to about 46 µM), for inactives: at the highest dose activity change, positive = activation, usual class: activators; 1.3% of 330,000 active; further: % of control where 0% means no effect; nearly all actives have a fitted effect of over 60% in size
#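 HEK293T cells expressing luciferase-tagged ELG1 were treated with compound or DMSO for 16 hr at 37°C. Luciferase activity was then read after 30 min with ONE-Glo at room temperature; rising signal flags genetic stress.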
# Rab9 prom act: activators of Rab9 promoter | 2.8% of 320,000 active | Huh7 Rab9 promoter-luciferase reporter, luminescence, 24 h | Potency, µM (titrated, usually from 9.22 µM), for inactives: at the highest dose activation, negative = inhibition, most hits filed as activators; further: % of control where 0% means no effect; nearly all actives have a fitted effect of over 60% in size
#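 Luciferase signal after 10 min detection reagent at ambient indicates Rab9 promoter upregulation; stably transfected Huh7 cells were treated 24 h with compound in DMSO at 37 °C, 5% CO2.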
# The depositor's hits bear a star; u = inconclusive; x = no result given; [ ] = another dose, or the depositor's remark. Hits are enriched below; roughly 7.4% of the tested compounds scored in any of these assays. The call rests on the fitted dose curve; in most records, active means well fitted curve in the direction sought with a large enough effect; inconclusive means small, poorly fitted or top-dose-only effect, or another doubt; inactive means no such curve, though single readings can be large; an effect the other way counts as inactive or inconclusive. Potency means the concentration at half of the fitted maximal effect.
SMILES,SMN2 splice enh,NPC1 prom act,FLuc counter,ELG1 genotox,Rab9 prom act
CN(C(=O)CSc1nnc(Nc2ccccc2)s1)c1c(N)n(Cc2ccccc2)c(=O)[nH]c1=O,x,1.6%,-29.5%,0.7%,-1.7%
O=C(Nc1ccc(OCc2ccccc2Cl)cc1)c1cccnc1,x,-2.7%,u,1.9%,1.2%
O=C(Nc1nnc(-c2ccc3c(c2)OCCO3)o1)c1ccc(Cc2ccccc2)cc1,-17.2%,1.8%,-1.9%,-10.8%,-6.6%
Cc1ccc(C(=O)Nc2ncccc2S(=O)(=O)c2ccccc2)cc1,x,2.82µM*,10.7µM*,u,2.82µM*
C/C(=N\Nc1nccnc1Cl)c1ccc(Cl)c(Cl)c1,x,17.6%,21.3µM*,6.7%,17.8%
COC(=O)c1cc2oc3ccccc3c2n1CC(=O)Nc1ccc(Cl)cc1F,19.9%,x,-2.0%,x,x
Cc1c(CC(=O)O)c(=O)oc2cc(OCc3ccc(F)cc3Cl)ccc12,x,-1.0%,16.9µM*,5.5%,2.7%
COc1cccc(-c2cc(C(=O)Nc3cccnc3Cl)no2)c1,-0.8%,18.5%,-12.1%,u,1.7%
COC(=O)c1ccc(NC(=O)c2cn(-c3ccccc3)nc2-c2ccncc2)cc1,-20.3%,-0.7%,-0.3%,-2.8%,1.8%
COc1ccc(CCNC(=O)CSc2nc3ccccc3nc2Cc2ccc(Cl)cc2)cc1OC,x,x,-7.5%,x,x
CSCCC=O,4.2%,x,x,x,x
Cc1ccc(-n2c(Cc3ccccc3)nnc2SCc2nc(-c3cccs3)no2)cc1C,-2.5%,x,u,x,x
COc1ccc(C(=O)N/N=C/c2ccc(OC(=O)c3cccs3)cc2)cc1,18.8%,4.5%,-0.3%,9.7%,-4.1%
CN(C)c1oc(-c2ccc(COc3ccccc3)o2)nc1C#N,x,x,-15.3%,x,x
CC1CCc2c(sc(NC(=O)CSc3ncn[nH]3)c2C#N)C1 (stereo not drawn),x,-42.7%,10.7µM*,-7.8%,-32.7%
O=C(COc1ccc(-c2ccccc2)cc1)N/N=C/c1ccccc1Br,0.4%,-2.7%,u,-1.3%,-1.2%
CCc1nnc(NS(=O)(=O)c2ccc(Nc3ccc([N+](=O)[O-])c4nonc34)cc2)s1,-16.4%,-7.4%,15.1µM*,-0.4%,0.5%
CCOC(=O)c1ccc(NC(=O)CN2C(=O)CSCC2=O)cc1,-4.5%,0.7%,15.1µM*,6.0%,5.6%
Cc1cccc(Nc2nc(-c3ccc(O)c(O)c3)cs2)n1,x,-8.5%,21.3µM*,u,-1.9%
CC(C)NC(=O)c1ccc(CSc2nc3ccncc3n2Cc2cccc(F)c2)cc1,-2.1%,x,2.5%,x,x
COC(=O)CCCC1=CC2=C(c3ccccc3)C(=O)C(C)(OC(=O)C3CCCC3)C(=O)C2=CN1CCCOC(C)C (stereo not drawn),-0.3%[9.22 µM],x,x,x,x
NC(=O)c1ccccc1N/C=C/C(=O)c1ccc(F)cc1,17.8µM*,0.708µM*,0.757µM*,u,1µM*
CC(=O)/C(N=Nc1ccc2c(c1)OCO2)=C(\C)O,14.1µM*,2.82µM*,21.3µM*,u,3.55µM*
CCOC(=O)c1sc(Nc2ccccc2)nc1C,3.2%,3.98µM*,15.1µM*,16.4µM*,3.98µM*
C=CCn1c(N)c(C(=O)Nc2ccc(C)cc2)sc1=S,20.4%,u,1.2µM*,u,2.82µM*
SMILES,SMN2 splice enh,NPC1 prom act,FLuc counter,ELG1 genotox,Rab9 prom act
O=C(Nc1c(C(=O)N2CCN(c3ccccn3)CC2)oc2ccccc12)c1ccc([N+](=O)[O-])cc1,x,2.0%,6.75µM*,-2.6%[9.26 µM],2.8%
COc1ccc(-c2cc3ccccc3oc2=O)cc1NC(=O)c1ccc([N+](=O)[O-])o1,5.9%,21.2%,-9.2%,8.3%,3.55µM*
Cc1ccc(NC(=O)O/N=C/c2ccc(F)cc2)cc1,x,u,15.1µM*,u,u
O=C(NC1CCCCC1)C(=S)NCCc1ccccc1,u,9.6%,u,8.0%,13.9%
CC(=O)c1ccc(NC(=O)c2sc(-n3nc(C)c(Cc4ccccc4)c3C)nc2C)cc1,x,x,-0.4%,x,x
Cc1ccc(S(=O)(=O)c2c(Nc3ccccc3)sc(C(=O)c3ccc4c(c3)OCO4)c2N)cc1,x,x,-0.6%,x,x
COCc1nnc(NC(=O)c2cccs2)s1,14.0%,-7.3%,-1.0%,1.6%,-7.5%
Clc1ccc2oc(-c3ccccc3)nc2c1,u,-1.5%,2.39µM*,u,23.4%
Cn1c(C(=O)NCc2ccccc2)cc2oc3ccccc3c21,31.6µM*,17.1%,13.5µM*,7.0%,u
COc1ccc(-c2cc(C(=O)Nc3cc(C)on3)no2)cc1,23.2%,19.2%,0.4%,16.7%,u
